Holding throughout (assay): NCI-60 one-dose screen, 48 h (100 = growth as untreated, 0 = no growth, -100 = all killed)
Conditions in all cases: 10 µM unless noted

In assay [1] the test system is NCI-H23 lung.
In assay [2] the test system is NCI-H226 lung.
The test system of assay [3] is NCI-H322M lung.
Assay [4] deals with HOP-62 NSCLC.
For assay [5], the system named is NCI-H460 lung.
Assay [6] relates to HOP-92 NSCLC.
In assay [7] the test system is NCI-H522 lung.
Assay [8] has as its system A549/ATCC NSCLC.
In assay [9] the test system is 786-0 renal.
Assay [10] deals with COLO 205 colon.
Assay [11] concerns DU-145 prostate.
Assay [12] relates to K-562 leukemia.
For assay [13], the system named is MALME-3M melanoma.
Assay [14] concerns MDA-MB-231 breast.
Assay [15] has as its system RXF 393 renal.
The test system of assay [16] is SF-268 CNS.
Assay [17] concerns SF-295 CNS.
Assay [18] relates to SF-539 CNS.
Assay [19] deals with UACC-257 melanoma.
The test system of assay [20] is M14 melanoma.

About 83,000 compounds went through this panel and 20% of them were active in at least one assay; those are over-represented in the sample as a whole.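 Percent growth is the endpoint: 0 to 100 indicates growth inhibition (40 means 60% inhibition), 0 means no net growth, and negative values indicate cell death.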 Unmarked numbers belong to inactive results. Calls of active or inactive are those of the source. Rule for the calls: active = growth percent below 10; inactive = the rest.

Consider `COC(=O)c1sc(-c2ccc(C)cc2)cc1O`, for which the growth was 99.1% in [1]; 109% in assay [2]; 94.2% in assay [3]; 109% in assay [4]; 101% in assay [5]; 105% in assay [6]. The growth in assay [7] is 105%; in assay [8], 103%; in [9], 96.7%; in assay [10] it was 107%; in assay [11], 101%; in assay [12], 84.3%. For the same compound, the growth is 97.9% in assay [13]; 99.6% in assay [14]; 109% in assay [15]; 96.2% in assay [16]; 112% in assay [17]; 114% in [18]. For the same compound, the figures for the growth in [19] and in assay [20] were 115% and 101%, respectively.

For `CCCCCCCCCCCCCCCCCCOc1ccccc1CC(=O)OCC[N+]1(C)CCCCC1`, the growth in assay [1] is 29.8%; in [2], 28.1%; in assay [3] it was 84.6%; in [4], 70%; in assay [5], 62.2%; in [6] it was -9.25% (active). Moreover, the growth in assay [7] was 33.3%; in [8], 42.2%; in [9] it was 31.2%; in assay [10] it was 55.6%; in assay [11] it was 71.6%; in assay [12], 22.6%. Moreover, the growth in assay [13] was 45.3%; in [14], 10.3%; in assay [15], -3.91% (active); in [16] it was 43.5%; in [17], 73.6%; in assay [18], 68.6%. Moreover, the growth in assay [19] was 80.6%; in assay [20], 34.7%.

On to `Cn1ccnc1C(=O)/C=C/c1ccc(CC(=O)Nc2cc(F)c(F)c(F)c2)cc1`, for which the growth was 8.11% (active) in assay [1]; 58.1% in assay [2]; 21.1% in [3]; 11.8% in assay [4]; 5.19% (active) in assay [5]; 69.4% in [6]. Besides, the growth in [7] is 12.3%; in assay [8], 28.6%; in assay [9] it was 6.02% (active); in assay [10] it was 24%; in assay [11], 3% (active); in assay [12], 12.6%. The growth in assay [13] is 83.2%; in assay [14] it was 6.11% (active); in assay [15], -15.6% (active); in assay [16], 15.5%; in [17], 51.5%; in [18] it was -19.5% (active). In addition, the values for the growth in assay [19] and in [20] were 80.2% and 62.7%, respectively.

In the case of `C#Cc1c(I)n(C2OC(CO[Si](C)(C)C(C)(C)C)C3OC(C)(C)OC32)c(=O)[nH]c1=O` (stereo not given), the growth is 85.7% in [1]; 98.1% in assay [2]; 113% in [3]; 97% in assay [4]; 114% in [5]; -80.9% (active) in assay [6]. Besides, the growth in [7] is 101%; in [8], 92.6%; in assay [9] it was 93.9%; in [10], -88.2% (active); in assay [11] it was 25.1%; in assay [12] it was -35.5% (active). Also, the growth is 66.4% in assay [13]; 16.1% in [14]; -72.3% (active) in [15]; 100% in assay [16]; 120% in assay [17]; 92.4% in [18]. Moreover, the figures for the growth in [19] and in assay [20] were 64.1% and 76.4%, respectively.

For `COc1ccc(C2=NN(C=O)C(c3ccc(Oc4nc5c(c(=O)n(C)c(=O)n5C)n4C)c(OC)c3)C2)cc1` (stereo not given), the growth in assay [1] was 80.7%; in assay [2], 82.4%; in [3], 76.6%; in assay [4], 87%; in [5] it was 99%; in assay [6], 95.2%. The growth is 92.9% in [7]; 56.6% in assay [8]; 103% in assay [9]; 91.5% in assay [10]; 60.9% in [11]; 89.9% in assay [12]. The growth in assay [13] was 102%; in assay [14] it was 77.6%; in [15], 110%; in [16], 57.8%; in [17], 75.5%; in [18] it was 110%. Further, the growth in assay [19] was -10.3% (active); in [20] it was 68.9%.

Regarding `O=c1cc(-c2nccc3c2[nH]c2ccccc23)c2cc(Cl)ccc2o1`, the growth in [1] was 60.7%; in [2], 49.5%; in [3] it was 81.6%; in [4] it was 32.7%; in assay [5], 21.5%; in [6], 26.1%. Besides, the growth in [7] was 14.4%; in assay [8], 42.3%; in [9], 27.9%; in assay [10], 68.7%; in assay [11], 79.8%; in assay [12] it was 15.1%. In addition, the growth in [13] was 49.8%; in [14] it was 62.5%; in assay [15], 82.2%; in assay [16], 54.6%; in assay [17] it was 13.9%; in [18], 17.6%. Besides, the growth in assay [19] is 35.4%; in assay [20], 17.3%.

Consider `COC(=O)[C@H](C)NC(=O)[C@@H]1CCCN1C(=O)CNC(=O)[C@H](C)N`, for which the growth in assay [1] was 105%; in assay [2] it was 101%; in [3] it was 96.5%; in [4] it was 114%; in [5], 106%; in assay [6], 89%. The growth in [7] is 96.2%; in assay [8], 106%; in assay [9], 98%; in assay [10], 104%; in [11], 105%; in assay [12] it was 101%. For the same compound, the growth in assay [13] was 86.7%; in [14] it was 106%; in [15] it was 108%; in [16], 97%; in assay [17], 100%; in assay [18], 106%. In addition, the growth in assay [19] and in [20] was 103% each time.

Values taken from PubChem BioAssay (NCI).
